Shown are actives, neighbours in structure and some others; about 2.9% of the full set was active somewhere.
Nrf2 block = Nrf2 qHTS screen for inhibitors | A549 ARE-Fluc reporter, luciferase luminescence, 18-24 h | Potency, µM (doses to about 46 µM), most hits filed as inhibitors | 360,000 compounds, 2.1% hits; also: nearly all actives have a fitted effect of over 60% in size
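Cells were seeded and rested 2 h, then exposed to compounds for 18-24 h. CellTiter-Fluor was read first as a viability measure. BugLite was added 15 min before the final luminescent read of ARE-luciferase activity in A549 cells.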
S2 tox = Viability Counterscreen for Primary qHTS for Inhibitors of ATXN expression | S2 cells (HEK-293 line with an ATXN2-luciferase reporter) viability, CellTiter-Fluor protease fluorescence, 24 h | Potency, µM (top dose mostly 56.7 µM), hits mostly cytotoxic | 400,000 compounds, 0.49% hits; also: nearly all actives have a fitted effect of over 40% in size
A549 tox-1 = Nrf2 qHTS screen for inhibitors: counterscreen for cytotoxicity. Potency, µM (top dose mostly 46 µM), most hits filed as inhibitors. A549 ARE-Fluc cells, CellTiter-Fluor viability, 18-24 h. 390,000 compounds, 0.16% hits
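A549 ARE-Fluc cells in 5% FBS OPTI-MEM, 5000 cells/well, rested 2 h then exposed to compounds in concentration-response for 18-24 h at 37 °C. Viability by CellTiter-Fluor fluorescence (Ex 405/Em 525) after 30 min; luciferase luminescence (BugLite, 15 min, RT) read afterwards.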
Nrf2 ARE act = qHTS of Nrf2 Activators. AREc32 ARE-luciferase reporter (MCF7-derived line), luminescence, 24 h. Potency, µM (top dose mostly 46.1 µM), most hits filed as activators. 410,000 compounds, 0.31% hits. AID 624171, 2012; also: nearly all actives have a fitted effect of over 65% in size
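Cells of the AREc32 ARE-luciferase line are plated in OPTI-MEM containing 5% FBS and left overnight at 37 deg C. Compounds are pinned in, incubation continues 24 hr, and firefly luciferase signal is then measured.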
ATXN2 expr inh = Primary qHTS for Inhibitors of ATXN expression. HEK-293 ATXN2-luciferase reporter, luminescence, 24 h. Potency, µM (doses to about 57 µM), hits mostly inhibitors. 360,000 compounds, 0.72% hits. AID 1745845, 2022; also: nearly all actives have a fitted effect of over 55% in size
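ATXN2-luciferase reporter cells (luciferase flanked by upstream and downstream ATXN2 gene portions) were treated 24 h at 37 °C with compounds at up to 57 uM. SteadyGlo luminescence gave expression; GF-AFC fluorescence gave viability.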
FLuc counter 3 = Nrf2 qHTS screen for inhibitors: Purified Fluc Biochemical Counterscreen for Hit Validation. purified firefly luciferase, luminescence inhibition. Potency, µM (series often up to 57.5 µM), usual class: inhibitors. 1,400 compounds, 4% hits. AID 720522, 2013. shares compounds with Nrf2 block; also: nearly all actives have a fitted effect of over 65% in size
Target sequence (P08659 whole entry, looked up): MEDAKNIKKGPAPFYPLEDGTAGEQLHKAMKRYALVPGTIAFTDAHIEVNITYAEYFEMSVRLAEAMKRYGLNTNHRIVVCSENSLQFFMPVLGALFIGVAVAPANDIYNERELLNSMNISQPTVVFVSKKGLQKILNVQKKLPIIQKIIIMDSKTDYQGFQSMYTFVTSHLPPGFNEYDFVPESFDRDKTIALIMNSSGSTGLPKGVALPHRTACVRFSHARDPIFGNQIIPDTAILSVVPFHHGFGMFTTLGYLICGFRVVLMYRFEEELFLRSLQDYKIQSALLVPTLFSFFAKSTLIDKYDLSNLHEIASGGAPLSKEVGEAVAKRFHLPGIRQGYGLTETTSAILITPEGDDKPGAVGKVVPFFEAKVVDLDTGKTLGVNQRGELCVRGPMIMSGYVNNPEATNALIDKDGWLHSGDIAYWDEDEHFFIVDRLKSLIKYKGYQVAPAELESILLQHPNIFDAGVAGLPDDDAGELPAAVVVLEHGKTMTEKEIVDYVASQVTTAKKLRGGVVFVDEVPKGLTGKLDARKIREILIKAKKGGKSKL
A549 tox-2 = Nrf2 qHTS screen for inhibitors: A549 ARE-Fluc Cytotoxicity Counterscreen for Hit Validation; shares compounds with Nrf2 block; A549 ARE-Fluc cells, cytotoxicity counterscreen; Potency, µM (top dose mostly 46.1 µM), actives largely listed as inhibitors; 1,400 compounds, 2% hits;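 also: cells exposed to compounds for 18 to 24 hours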
ARE-Fluc inh = Nrf2 qHTS screen for inhibitors: Nrf2 A549 ARE-Fluc Confirmation Assay for Hit Validation. A549 ARE-firefly luciferase reporter, luminescence. AID 720524, 2013. 1,400 compounds, 74% hits. Potency, µM (series often up to 46.1 µM), hits mostly inhibitors. shares compounds with Nrf2 block; also: nearly all actives have a fitted effect of over 65% in size
A number is an active result; - = inactive; ? = inconclusive; . = not tested or not shown; [ ] = remark or other dose. Calls follow the shape of the dose curve; as a rule, active = well fitted curve in the direction sought with a large enough effect; inconclusive = small, poorly fitted or top-dose-only effect, or another doubt; inactive = no such curve, though single readings can be large; an effect the other way counts as inactive or inconclusive.

SMILES | Nrf2 block | S2 tox | A549 tox-1 | Nrf2 ARE act | ATXN2 expr inh | FLuc counter 3 | A549 tox-2 | ARE-Fluc inh
Cc1ccc(S(=O)(=O)/N=C2\C=C(Nc3cccc(C(=O)O)c3)C(=O)c3ccccc32)cc1 | - | ? | - | - | ? | . | . | .
O=C(Nc1cccc(S(=O)(=O)Nc2ccc(Cl)cc2)c1)c1ccc(Cl)nc1 | 3.3µM | ? | ? | - | ? | - | - | 4.1µM
Cc1ccc(S(=O)(=O)NCc2ccncc2)cc1C | 2.3µM | ? | - | - | - | - | - | 2.1µM
COc1ccc(CN(C)Cc2nc(Cc3cccc(F)c3)no2)c2cccnc12 | 3.3µM | - | ? | - | - | - | - | ?
CCOC(=O)c1ccc(NC(=O)c2c(C)[nH]c(C(=O)OCC)c2C)cc1 | - | - | - | - | - | . | . | .
CC[C@H](C)[C@@H](C(=O)NCCCCCCCCCCC(=O)N1CCN(C(=O)OC(C)(C)C)CC1)n1cc(CCCCCNC(=O)OC(C)(C)C)nn1 | 5.8µM | ? | - | - | ? | - | - | 7.3µM
COc1ccc(-c2ccc3ncnc(NCCc4cnc[nH]4)c3c2)cc1OC | - | . | ? | . | . | . | . | .
O=C(/C=C/Nc1ccc(F)c(F)c1)c1cccs1 | ? | - | - | 8.91µM | - | . | . | .
COc1ccc(CCNc2cc(N3CCN(C(=O)c4ccccc4F)CC3)ccc2[N+](=O)[O-])cc1OC | 2.1µM | - | ? | - | - | - | - | 6.5µM
Cc1sc(NC(=O)CN2CCCC2)nc1-c1ccc2c(c1)CCN2C(=O)c1cccc(F)c1 | 23µM | ? | ? | - | ? | . | . | .
COc1ccc(NS(=O)(=O)c2cccc(NC(=O)c3ccc(Cl)nc3)c2)cc1 | 0.58µM | - | ? | - | -[11.3 µM] | - | - | 1.6µM
CCN(CC)/C(Sc1ccccc1)=C(\C(Cl)=C(Cl)Cl)[N+](=O)[O-] | - | - | - | - | - | . | . | .
Cc1cc(C)cc(NC(=O)c2ccc(CN3CCc4ccccc4C3)cc2)c1 | 14.6µM | - | - | - | - | . | . | .
CC[n+]1ccc(/C=C/c2c[nH]c3ccccc23)cc1 | 1.3µM | - | ? | - | ? | - | ? | 4.6µM
COc1cc(-c2cnc3ccccc3c2)cc2c1OCCN(C(=O)Cn1nccc1C)C2 | . | - | . | . | . | . | . | .
Cc1cccc(Cl)c1NC(=O)N1CCCN(c2nc3ccc(Cl)cc3s2)CC1 | 9.2µM | ? | ? | - | . | - | - | 9.2µM
COC(=O)c1c(OCC2CCCN(C)C2)cc(=O)n2c1CCN(Cc1ccc(OC)c(O)c1)CC2 (stereo unspecified) | . | - | . | . | . | . | . | .
Cc1ccc(C(=O)Nc2nc(-c3ccccn3)cs2)cc1S(=O)(=O)N1CCOCC1 | 8.2µM | ? | ? | - | ? | 11µM | ? | 1.6µM
COC(=O)c1[nH]c2c(c1C)C(=O)CC(c1cc(OC)c(OC)c(OC)c1)C2 (stereo unspecified) | 9.2µM | - | - | - | . | - | - | ?
N=c1ccn(Cc2c(Cl)cccc2Cl)cc1 | 5.2µM | - | - | - | - | - | - | 4.1µM
CC(C)(C)CC(=O)OCC(=O)[C@@]12OC(C)(C)O[C@@H]1C[C@H]1[C@@H]3CCC4=CC(=O)C=C[C@]4(C)[C@@]3(F)[C@@H](O)C[C@@]12C | . | - | . | . | . | . | . | .
CC(=O)O[C@H]1C[C@@H]2CC[C@@H]3[C@H](CC[C@@]4(C)[C@H]3C[C@H](N3CC[N+](C)(C)CC3)[C@@H]4OC(C)=O)[C@@]2(C)C[C@@H]1N1CC[N+](C)(C)CC1 | . | - | . | . | . | . | . | .
Cc1cccc(NC(=O)Nc2nnc(N3CCCC3)s2)c1 | ? | - | - | - | - | . | . | .
CNC(=O)c1ccc2cc(C3(O)CCn4cncc43)ccc2c1 (stereo unspecified) | . | . | . | . | - | . | . | .
C[C@@H]1C[C@@H]2[C@H]3CCC4=CC(=O)C=C[C@]4(C)[C@]3(F)[C@@H](O)C[C@]2(C)[C@@]1(O)C(=O)CO | . | - | . | . | . | . | . | .
SMILES | Nrf2 block | S2 tox | A549 tox-1 | Nrf2 ARE act | ATXN2 expr inh | FLuc counter 3 | A549 tox-2 | ARE-Fluc inh
CCN1CCN(Cc2ccc(NC(=O)c3cc(NC(=O)c4ccno4)cc(OC)c3)cc2C(F)(F)F)CC1 | - | ? | - | - | ? | . | . | .
COc1ccc(-c2cn3cccnc3n2)cc1NC(=O)Cc1ccccc1 | . | . | - | - | . | . | . | .
COC(=O)c1[nH]c2ccc(C)cc2c1NC(=O)CN1CCN(Cc2ccccc2)CC1 | - | - | - | - | - | . | . | .
O=c1c2cnn(-c3ccccc3)c2nc(-c2ccco2)n1-c1ccccc1 | 9.2µM | - | - | - | - | - | - | 18µM
CCOC(=O)c1c(C)n(-c2ccccc2)c2ccc(OC(=O)c3ccccc3NC(=O)C(C)C)cc12 | - | ? | - | - | ? | . | . | .
C1=C2C[N+]3(CCCC3)CC2Cc2ccc3ccccc3c21 (stereo unspecified) | 2.1µM | - | - | - | - | - | - | 7.3µM
CN(C(=O)c1cccc(NC(=O)Cc2cccc([N+](=O)[O-])c2)c1)C1CC1 | ? | - | - | - | - | . | . | .
O=C(CCN1CCC(c2ccccc2)C1)c1ccccc1 (stereo unspecified) | . | - | - | - | - | . | . | .
OC(COC(c1ccccc1)c1ccccc1)CN1CCc2ccccc2C1 (stereo unspecified) | - | - | - | - | - | . | . | .
OC(CN1CCCCC1)c1cc(-c2ccccc2)on1 (stereo unspecified) | . | - | . | . | . | . | . | .
N=c1ccn2c(n1)OC1C(O)[C@@H](CO)O[C@H]12 (stereo partly specified) | 0.16µM | . | - | . | . | - | - | .
COc1ccc(/C=N/NS(=O)(=O)c2ccccc2)cc1OC(=O)c1ccc(C)cc1 | 9.2µM | - | - | - | - | - | - | 7.3µM
Cc1cc(C)c(C)c(S(=O)(=O)N2CCN(S(=O)(=O)c3ccc4c(c3)OCCO4)CC2)c1C | - | . | - | . | . | . | . | .
Cc1ncc(-c2ccc(F)cc2)c(C2CCCN(Cc3cccc(O)c3)C2)n1 (stereo unspecified) | . | - | . | . | . | . | . | .
COC(=O)[C@@H]1CCCN1Cc1ccc2c(c1)CN(Cc1nccs1)CCO2 | . | - | . | . | . | . | . | .

Screens: PubChem BioAssay, National Center for Advancing Translational Sciences (NCATS)
